About 1,600 (39%) of roughly 4,100 compounds were called active. Not shown: some 25% with an inconclusive outcome. Calls come from the whole dose curve; as a rule, active = well fitted inhibition curve with a large enough effect; inconclusive = small, poorly fitted or top-dose-only effect; inactive = no such curve, though single readings can be large or run the other way. The list shows a part of the results. Entries that show only a call come without a potency.
Potency is the fitted concentration of half-maximal effect.

This assay can be described thus: qHTS Validation assay for Inhibitors of Plasmodium falciparum Dd2 growth in vitro. Note: nearly all actives have a fitted effect of over 70% in size. Conditions: P. falciparum Dd2 in RBCs, SYBR Green growth, 72 h; series mostly up to 28.7 µM. The gist of the method: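 P. falciparum Dd2-infected red blood cells (2.5% hematocrit, 0.3% parasitemia) grown 72 h at 37 °C under 5% O2 with compounds in a titration, 29 uM to 0.5 nM final. Growth read as SYBR Green-1 fluorescence after ~16 h lysis; artesunate 300 nM as positive control.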
A general note: In qHTS, concentration-response curves come from the screen itself.
With `CC(C)N1C(=O)C(CC(=O)N(C)Cc2cccnc2)=C2CCCCC21` (stereo not drawn), the Potency result is “inactive”.
As for `CCOc1cc(C(=O)Nc2nnc(CC)s2)ccc1OCC(=O)N1CCOCC1`, the Potency entry is “inactive”.
The figure for `COc1ccc(/C=N/Nc2cc(C)nc(-n3nc(C)cc3C)n2)c(OC)c1` is 5.31 µM (active).
In the case of `CCOC(=O)c1c(S(=O)(=O)N2CCCC(C(=O)N3CCN(c4cc(C)ccc4C)CC3)C2)c(C)n(C)c1C` (stereo not drawn), the Potency is 1.5 µM (active).
The entry for `CNC(=O)[C@@H]1CN(C(=O)c2cc(OC)cc(OC)c2)C[C@H]1COC` is “inactive”.
On to `CC(=O)N1CCN([C@H]2[C@@H]3OC[C@@H](O3)[C@@H](NC(=O)Nc3ccc(F)cc3)[C@@H]2O)CC1`, for which the Potency entry is “inactive”.
Consider `Cn1cccc1CN1CCC(N2CC(OCC3CC3)C23CCCCC3)CC1` (stereo not drawn), for which the Potency is 7.5 µM (active).
In the case of `COc1ccccc1Nc1cnc2ccc(-c3ccc(F)cc3)nn12`, the Potency is 6.85 µM (active).
Consider `O=C(NCc1ccc(N2CCCC2)cc1)C1CCCN(c2cnn(Cc3ccccc3)c(=O)c2)C1` (stereo not drawn), for which the Potency was 10.6 µM (active).
In the case of `Cc1cc(C)cc(C(=O)Nc2ccc3c(N4CCCC4)ncnc3c2)c1`, the Potency was 2.37 µM (active).
As for `COc1ccccc1NC(=O)Cn1c(=O)n(CCC(=O)NCC2CCCO2)c(=O)c2cc(OC)c(OC)cc21` (stereo not drawn), the Potency entry was “inactive”.
The figure for `Oc1[nH]c2ccccc2c1N=NC(=S)N1CCOCC1` is 2.11 µM (active); for `COC(=O)c1ccc(Nc2nnc(-c3ccc(C)c(S(=O)(=O)N4CCN(C)CC4)c3)c3ccccc23)cc1` it is 8.41 µM (active); for `Cc1c(Cl)cccc1Nc1nn2c(=O)c3ccc(C(=O)N(C)Cc4ccccc4)cc3nc2s1` it is 16.8 µM (active).
The entry for `CN(C)c1cc(N2CCCC(NC(=O)c3ccsc3)C2)ncn1` (stereo not drawn) is “inactive”; for `Cc1ccccc1C(=O)N1CCC(c2nc3ccccc3s2)CC1` it is “inactive”.
The entry for `Fc1ccc(CN2CC[C@H](c3nc4ccc(C(F)(F)F)cc4[nH]3)C2)cc1F` is “inactive”; for `CC1(c2ccccc2)N(Cc2ccccc2F)C(=O)OC12CCN(Cc1cccc(O)c1)CC2` (stereo not drawn) it is 6.68 µM (active); for `Cc1ccnc2nc(C(=O)Nc3cc(Cl)ccc3N3CCOCC3)nn12` it is 4.73 µM (active).
In the case of `Cc1cc2nc(/C=C/c3nc4cc(C)c(C)cc4[nH]3)[nH]c2cc1C`, the Potency entry is “inactive”.
With `COc1cccc(NC(=O)c2sc3nc(C)c(C(=O)Nc4ccc(C)cc4C)c(-c4ccccc4Cl)c3c2N)c1`, the Potency was 2.66 µM (active).
As for `CC(C)(C)N1C(=O)c2ccc(C(=O)Nc3ccc(-c4nc5ccccc5[nH]4)cc3)cc2C1=O`, the Potency was 6.68 µM (active).
On to `O=C(NCc1nc2ccccc2[nH]1)C1=C[C@@H](c2ccccc2)C[C@@H](OCc2ccc(CO)cc2)O1`, for which the Potency entry is “inactive”.
The entry for `O=C(Nc1ccccc1)N[C@H]1[C@H](O)[C@@H](Oc2ccccc2)[C@@H]2OC[C@H]1O2` is “inactive”; for `COc1cc2c(cc1CNc1ncncn1)CCC2` it is “inactive”.
The figure for `Cc1noc(C)c1-c1cc2cc(CN(C)C)oc2c(NCc2cccnc2)n1` is 1.22 µM (active); for `CC(C)c1ccc(CC(=O)N2CCCc3ncc(C(=O)NCCc4c[nH]c5ccccc45)cc32)cc1` it is 15 µM (active); for `Cc1cn2nc(-c3nc(C4CCCN(C(=O)c5cccs5)C4)no3)cc2c(=O)[nH]1` (stereo not drawn) it is “inactive”.
As for `O=C1CCN(Cc2ccc(F)cc2F)CCCC(c2nc(-c3cnccn3)no2)CCN1` (stereo not drawn), the Potency result was “inactive”.
The figure for `COc1ccc(-c2noc(-c3cccn3CC(=O)Nc3ccccc3)n2)cc1F` is 2.37 µM (active).
Take `Cc1cc(Nc2cccc(C(F)(F)F)c2)nc2ccc(NC(=O)c3cncc(Br)c3)cc12`: the Potency was 2.37 µM (active).
The figure for `COC(=O)c1cc(C(=O)c2ccc(Cl)cc2Cl)cn1C` is 13.3 µM (active); for `OC1CCN(c2cc(N3CCOC(c4ccc(F)cc4)C3)ncn2)CC1` (stereo not drawn) it is “inactive”.
Consider `CCc1nnc([C@@H]2CC(F)(F)CN2Cc2cccn2C)o1`, for which the Potency entry was “inactive”.
The figure for `Oc1c(CN2CCCCC2)cc(COCc2ccccc2)c2cccnc12` is 8.41 µM (active).
On to `O=c1[nH]c(N2CCOCC2)nc2c1CCN(Cc1cc(Br)ccc1F)CC2`, for which the Potency was 5.31 µM (active).
The figure for `Cc1cc(N2CCC(C)CC2)nc(-n2nc(C)cc2C)n1` is 2.99 µM (active); for `Cc1cc(/C(N)=N/OC(=O)c2ccccc2Cl)no1` it is “inactive”; for `Cn1nccc1C(=O)N1CCC2(CC1)NCCc1c2[nH]c2ccccc12` it is “inactive”.
Consider `COc1ccc(-c2nc(C3CC3)nc3c2CCN(Cc2cccnc2)CC3)cc1`, for which the Potency is 13.3 µM (active).
As to `CCCCCCSc1ccc([C@H]2N[C@@](Cc3ccccc3)(C(=O)OC)[C@H]3C(=O)N(C)C(=O)[C@@H]23)cc1`, the Potency was 4.73 µM (active).
The figure for `Cc1ccc(-c2nn(-c3ccccc3)c3[nH]c(=O)c(CNCc4ccccc4)cc23)cc1` is 0.422 µM (active); for `NC(=O)c1cccc(-c2ncc3c(n2)OCCN(Cc2ccc(F)cc2F)C3=O)c1` it is “inactive”; for `CCN(CC)C(=O)N1CCCCC1c1noc(COc2ccc(F)cc2)n1` (stereo not drawn) it is “inactive”.
Turning to `Cc1cccc(NC2=C(NC(=O)c3ccccc3)C(=O)c3ccccc3C2=O)c1`, the Potency is 0.944 µM (active).
Regarding `CCc1cccc(OC2CN(C(=O)C3CCCN(CC(N)=O)C3)C2)c1` (stereo not drawn), the Potency entry was “inactive”.
The figure for `CC1CCN(C(=O)C[C@@H]2c3nc(NC(=O)c4cccc(F)c4)sc3C[C@@H]3[C@](C)(CO)[C@H](O)CC[C@]32C)CC1` is 10.6 µM (active).
In the case of `CN(Cc1cccn1C)C(=O)C1CC1`, the Potency result was “inactive”.
For `COc1ccc(-c2cc3c(=O)n(CCNC(=O)c4ccc(OC)cc4OC)ccn3n2)cc1`, the Potency result is “inactive”.
In the case of `CC1=C[C@@H](CN2CCCC2)[C@H](C(C)C)C[C@H]1Cc1nnc(-c2ccc([N+](=O)[O-])cc2)o1`, the Potency was 3.85 µM (active).
The entry for `CN1C[C@@H](NC(=O)COc2ccccc2)C[C@H]1c1nc(-c2ccc3c(c2)OCO3)no1` is “inactive”.
As for `COc1ccc(S(=O)(=O)N2CCCCCC2)cc1NC(=O)c1c2c(nc3ccccc13)CCN(Cc1ccccc1)C2`, the Potency is 4.73 µM (active).
The entry for `CCC(=O)N1CCCCCCNC(=O)[C@@H]2C[C@@H](C(=O)N3CCN(c4ccccn4)CC3)C[C@@H]21` is “inactive”; for `CC(=O)Nc1ccc(CN2CC(Oc3ccc(F)c(C)c3)C2)cc1` it is “inactive”.
The entry for `CC(=O)Nc1ccc(S(=O)(=O)N2CCC(n3c(C)nc4cccnc43)CC2)cc1` is “inactive”.
The entry for `O=C(c1cccc2[nH]ccc12)N1CCCC(n2cc(-c3nc(C4CC4)no3)nn2)C1` (stereo not drawn) is “inactive”; for `CC(C(=O)N1CCc2ccccc21)N1CCc2ccccc2C1` (stereo not drawn) it is “inactive”.
In the case of `COC(=O)[C@H](Cc1ccc(OC)cc1)NC(=O)[C@H]1CN(C(=O)Nc2ccccc2)CCN1C(=O)NC(C)C`, the Potency result was “inactive”.

Values taken from PubChem BioAssay AID1347416 (National Center for Advancing Translational Sciences (NCATS), 2020).
